# From PubChem BioAssay
# Compounds with a hit are over-represented: about 12% of the library has one in this group of screens.
# PI5P4K alpha inh: qHTS for Inhibitors of phosphatidylinositol 5-phosphate 4-kinase (PI5P4K); Phosphatidylinositol 5-phosphate 4-kinase type-2 alpha (Homo sapiens), P48426; PI5P4Kalpha enzyme, ADP-Glo luminescence, 60 min; stronger effect = lower value; max response, %; actives 1.2% (n = 330,000); active = max response of -50% or lower; inconclusive = between -30% and -50%; inactive = -30% or higher; also: value at the top dose of about 77 µM
#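 PI5P4Kalpha ADP-Glo assay; 5 microM ATP final; 60 min RT reaction; HEPES pH 7.4/EGTA/CHAPS, 5% DMSO; controls lacking substrate or enzyme; luminescent end-point.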
# PLK1 PBD inh: qHTS for Inhibitors of PLK1-PDB (polo-like kinase 1 - polo-box domain): Primary Screen; Plk1 PBD binding of FITC phosphopeptide, fluorescence polarization; AID 720504, 2013; actives 2.8% (n = 360,000); Potency, µM, hits mostly inhibitors; also: series mostly up to about 57 µM; nearly all actives have a fitted effect of over 65% in size
# JMJD2A Tudor: qHTS Assay for Inhibitors of JMJD2A-Tudor Domain; AlphaScreen JMJD2A-Tudor / H3K4me3 peptide binding; actives 4.4% (n = 390,000); Potency, µM (highest dose often 114 µM), usual class: inhibitors; AID 504339, 2011; also: nearly all actives have a fitted effect of over 50% in size
# Target sequence (O75164 whole entry, looked up, the tested form may be a part): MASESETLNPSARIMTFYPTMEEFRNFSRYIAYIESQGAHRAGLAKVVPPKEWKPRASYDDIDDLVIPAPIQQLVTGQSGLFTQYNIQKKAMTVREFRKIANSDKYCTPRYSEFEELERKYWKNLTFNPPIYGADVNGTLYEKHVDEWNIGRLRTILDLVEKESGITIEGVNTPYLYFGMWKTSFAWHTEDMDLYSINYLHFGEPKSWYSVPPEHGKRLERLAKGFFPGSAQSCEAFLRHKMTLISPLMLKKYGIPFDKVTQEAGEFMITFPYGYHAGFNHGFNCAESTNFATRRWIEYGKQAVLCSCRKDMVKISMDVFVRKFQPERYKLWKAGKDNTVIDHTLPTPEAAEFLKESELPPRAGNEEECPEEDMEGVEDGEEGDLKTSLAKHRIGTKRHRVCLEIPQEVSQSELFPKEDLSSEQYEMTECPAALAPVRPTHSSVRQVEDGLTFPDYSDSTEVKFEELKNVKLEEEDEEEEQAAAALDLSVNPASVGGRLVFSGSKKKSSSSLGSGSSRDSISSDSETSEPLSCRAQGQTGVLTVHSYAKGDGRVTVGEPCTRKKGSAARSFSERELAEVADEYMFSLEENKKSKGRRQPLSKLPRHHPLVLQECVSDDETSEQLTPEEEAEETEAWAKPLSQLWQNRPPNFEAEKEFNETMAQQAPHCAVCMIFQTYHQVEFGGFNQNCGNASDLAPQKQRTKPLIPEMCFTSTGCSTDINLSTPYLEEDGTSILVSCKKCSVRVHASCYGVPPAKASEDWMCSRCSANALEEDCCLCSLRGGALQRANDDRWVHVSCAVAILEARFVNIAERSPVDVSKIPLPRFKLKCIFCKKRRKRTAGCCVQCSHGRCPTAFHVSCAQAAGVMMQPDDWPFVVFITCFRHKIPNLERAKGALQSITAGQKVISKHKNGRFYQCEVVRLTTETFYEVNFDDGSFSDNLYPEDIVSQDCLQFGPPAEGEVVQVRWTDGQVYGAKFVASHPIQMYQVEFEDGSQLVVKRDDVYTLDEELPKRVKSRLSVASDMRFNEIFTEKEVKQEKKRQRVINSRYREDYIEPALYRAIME
# G9a inh: qHTS Assay for Inhibitors of Histone Lysine Methyltransferase G9a; actives 8.8% (n = 350,000); Potency, µM (top dose mostly 102 µM), usual class: inhibitors; Histone-lysine N-methyltransferase EHMT2 (Homo sapiens), Q96KQ7; G9a H3K9 monomethylation, AlphaScreen, 2 h; also: nearly all actives have a fitted effect of over 75% in size
#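 AlphaScreen detection with an anti-monomethyl H3K9 antibody quantified product after a 2 h room-temperature reaction containing 500 nM biotinylated H3K9 peptide, 20 µM SAM and 20 nM enzyme, which had been preincubated 15 min with compound.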
# BAZ2B block: qHTS Assay for Inhibitors of BAZ2B | AlphaScreen BAZ2B-H3K14Ac peptide displacement | Potency, µM (titrated, usually from 114 µM), hits mostly inhibitors | AID 504333, 2011 | actives 4.4% (n = 360,000) | Bromodomain adjacent to zinc finger domain protein 2B (Homo sapiens), Q9UIF8; also: nearly all actives have a fitted effect of over 60% in size
#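 Compounds, titrated to a top concentration of 110 uM, were incubated 30 min at room temperature with preformed BAZ2B/acetyl-K14 H3 peptide complex (50 nM each). Proximity signal was measured by AlphaScreen after 20 min with beads.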
# HP1b chromo inh: HTS for Inhibitors of HP1-beta Chromodomain Interactions with Methylated Histone Tails. Potency, µM (titrated, usually from 114 µM), hits mostly inhibitors. actives 0.56% (n = 390,000). Chromobox protein homolog 1 (Homo sapiens), P83916. AlphaScreen HP1-beta / biotin-H3K9me3 peptide binding; also: nearly all actives have a fitted effect of over 70% in size
#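 Compound inhibition of the preformed complex between 50 nM HP1-beta and 50 nM biotinylated H3K9me3 peptide was read by AlphaScreen. Buffer was PBS pH 7.4 with 0.01% Tween-20. Incubations ran 30 min at room temperature, with 10 ug/mL donor/acceptor beads.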
# Hits are given with their value; – = inactive; ? = inconclusive; · = no result shown; [ ] = remark or other dose. Unless noted, calls follow the shape of the dose curve; as a rule, active = well fitted curve in the direction sought with a large enough effect; inconclusive = small, poorly fitted or top-dose-only effect, or another doubt; inactive = no such curve, though single readings can be large; an effect the other way counts as inactive or inconclusive.
SMILES,PI5P4K alpha inh,PLK1 PBD inh,JMJD2A Tudor,G9a inh,BAZ2B block,HP1b chromo inh
Cc1ccc(C)c(C(=O)COC(=O)CCN2C(=O)C3C4CCC(C4)C3C2=O)c1 (centres undefined),–,–,–,–,–,–
CCN(CC)CCCn1c2c(c(SCC(=O)Nc3cc(OC)cc(OC)c3)nc1=O)CCC2,–,–,–,50µM,–,–
Cc1nn(CC(=O)NCCCN2CCCC2)c(=O)c2nn(-c3ccccc3)c(C)c12,–,–,–,?,–,–
c1csc(CNCCCN2CCOCC2)c1,–,–,–,?,–,–
CC1CCCN(S(=O)(=O)c2ccc(NC(=O)CN3CCN(C)CC3)cc2)C1 (centres undefined),·,–,?,?,79µM,–
OC[C@@H]1CN(Cc2ccccc2)C[C@H](n2cnc3c(Nc4ccccc4)ncnc32)O1,–,–,·,·,·,·
CCN(C(=O)CCS(=O)(=O)c1cc2[nH]c(=O)c(=O)[nH]c2cc1C)c1ccccc1,·,·,–,–,–,–
CCOC(=O)COc1ccccc1C1C(C(=O)OC)=C(C)NC2=C1C(=O)c1ccccc12 (centres undefined),·,·,40µM,13µM,40µM,?
COc1cc(CNCCO)ccc1OC1CCCC1,·,–,–,–,–,–
Cc1ccc2[nH]c(=O)c(C(c3nnnn3CCc3ccccc3)N3CCOCC3)cc2c1 (centres undefined),–,–,–,7.9µM,–,–
CCCc1nc2c(s1)CCc1onc(-c3ccc(Br)cc3)c1-2,–,15µM,–,·,·,–
CCN(Cc1ccccc1)C(c1cc2cc(C)cc(C)c2[nH]c1=O)c1nnnn1CCOC (centres undefined),–,–,–,–,·,–
Cc1ccc(/C=N/n2c(-c3ccccn3)n[nH]c2=S)o1,–,–,5.6µM,3.2µM,5µM,?
CC(C)=CCc1c2c(c3occ(-c4ccc(O)c(O)c4)c(=O)c3c1O)C=CC(C)(C)O2,–,–,22.4µM,·,·,?
CCc1nc2cccnc2n1-c1ccc(CC(=O)Nc2ccccc2Cl)cc1,·,·,–,–,–,–
O=C(COc1ccccc1[N+](=O)[O-])N/N=C/c1ccc(O)c([N+](=O)[O-])c1,?,–,–,50µM,–,?
Cc1nc2c(s1)sc1ccccc12,–,–,–,–,–,–
Nc1ccccc1Nc1cc(-c2ccccc2)nn1-c1cccc(Cl)c1,–,–,20µM,?,11.2µM,44.7µM
COCc1nnc(NC(=O)c2ccc(S(=O)(=O)N3CCCC3)cc2)o1,–,–,13µM,–,20µM,–
Clc1cccc(Cl)c1CNC1CCCC1,·,–,–,?,–,–
CCOC(=O)C1=C(C)N(CCCC(=O)O)C(=O)NC1c1ccc([N+](=O)[O-])cc1 (centres undefined),-86.2,–,–,–,–,–
O=C(C[n+]1ccccc1)N/N=C/c1ccc(C(=O)O)cc1,–,–,–,?,79µM,–
Cc1cccc(NC(=O)CSc2cc(C(=O)c3nccn3C)c3ccccc3n2)c1,–,–,?,12.6µM,–,–
CCn1c2c(c(=O)n3ncc(C(=O)Nc4cccc(Cl)c4C)c13)CN(Cc1ccc(OC)cc1)CC2,·,·,?,14µM,–,–
O=[S+]([O-])(c1ccc2nsnc2c1)N1CCN([S+](=O)([O-])c2c(F)cccc2F)CC1,·,·,–,·,·,·
SMILES,PI5P4K alpha inh,PLK1 PBD inh,JMJD2A Tudor,G9a inh,BAZ2B block,HP1b chromo inh
CCOC(=O)[C@H]1[C@H]2COc3ccc(OC)cc3[C@@H]2N2C(=O)[C@H](C)NC(=O)[C@@]12C,–,–,–,–[0.501 µM],–,–
CCCCCSc1nnc(-c2cc(Br)ccc2N)c(=O)[nH]1,–,–,–,45µM,–,–
O=C(CCNC(=O)N1CC(=O)Nc2ccccc21)NCc1ccccc1Cl,–,–,·,·,·,·
COc1ccc(C(=O)NC2CC(C)(C)NC(C)(C)C2)cc1S(=O)(=O)N1CCOCC1,–,–,·,·,·,·
CCn1cnc2cc(NCc3ccc(Br)cc3)ccc21,–,–,14.1µM,12.6µM,44.7µM,?
O=C(COc1ccccc1)NC1C(=O)N2C(C(=O)O)=C(Cl)CSC12 (centres undefined),–,?,79µM,35µM,79µM,–
C/C=C1\COC(C(=O)NCCN2CCOCC2)(C(F)(F)F)C=C1C=C(C)C (centres undefined),·,·,–,·,·,–
Cn1c(SCC(=O)N/N=C/C=C/c2ccccc2[N+](=O)[O-])nc2ccccc21,–,–,–,–,–,–
Cn1nc([N+](=O)[O-])nc1Sc1cccc2cccnc12,–,17µM,–,–[0.501 µM],–,–
CCOC(=O)c1cnc2ccc(C)cc2c1Sc1ccccc1C(=O)OC,–,26.7µM,?,–,–,–
Oc1c(Cl)cc(Cl)cc1/C=N/Nc1ncc(Br)cn1,–,–,–,–,–,–
Cc1ccc(-c2cc(C(=O)Nc3ccc(S(=O)(=O)Nc4ncccn4)cc3)c3ccccc3n2)cc1,?,?,–,–,–,–
Fc1ccc(N2CCN(C(=S)NCc3ccco3)CC2)cc1,–,–,?,?,?,–
CC(CNC(=O)[C@@H](Cc1ccccc1)NC(=O)CC[C@H]1O[C@@H](n2ccc(=O)[nH]c2=O)[C@H](O)[C@@H]1O)c1ccccc1 (some centres undefined),–,–,·,·,·,·
COC(=O)CCC(=O)Nc1ccc(NC(=O)CCC(=O)OC)cc1,–,–,–,?,–,–
COc1cc(OC)cc(C(=O)Nc2cccc(N3CCCC3)c2)c1,·,–,50µM,3.5µM,–,–
COc1cc(OC)c(NC(=O)Cn2c(=O)oc3cc(S(=O)(=O)N4CCCC4)ccc32)cc1Cl,·,·,–,–,–,–
COc1ccc(C(=O)/C=C/c2ccc(OCc3ccccc3)cc2)cc1CSCC(=O)O,–,24µM,56µM,–,–,–
Cc1cccc(OCCNc2cc(N3CCOCC3)ccc2[N+](=O)[O-])c1,·,–,?,10µM,?,–
CCn1c(=O)cc(OCC(=O)NCc2ccccc2Cl)c2ccccc21,·,·,–,?,–,–
CCc1cc2cc(C)c(C)cc2nc1SCC(=O)NNC(=O)c1ccco1,·,–,–,–,–,–
Cc1nn(-c2ccccc2)c(OC(=O)C(C)C)c1Sc1ccc(Cl)cc1,·,·,–,4.47µM,–,–
CC(=O)c1cccc(OCC(O)CNCCc2ccc(Cl)cc2)c1 (centres undefined),–,–,?,?,20µM,–
CCOc1ccccc1NC(=O)C(Sc1ccccc1)c1ccccc1 (centres undefined),–,21.2µM,–[11.4 µM],–,–,–
CCN(CC(=O)NC(C)C)C(=O)c1ccc(S(=O)(=O)N(C)c2ccccc2OC)cc1,?,3µM,?,–,–,?
